Screening data (PubChem)
Pf Dd2 growth – qHTS Primary assay for Inhibitors of Plasmodium falciparum Dd2 growth in vitro. 120,000 tested, 4.3% active. AID 1347417, 2020. P. falciparum Dd2 growth, SYBR Green, 72 h. Potency, µM (series often up to 28.9 µM), for the others: top-dose activity, negative = inhibition, usual class: inhibitors; active = well fitted inhibition curve with a large enough effect;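 note: plate controls were DMSO vehicle for no effect and reference drug for full effect; nearly all actives have a fitted effect of over 65% in size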
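Readout: SYBR Green fluorescence, 485 nm excitation, 535 nm emission, after ~16 h lysis at 37C. Before that, Dd2-infected red cells (2.5% hematocrit) grew 72 h with compound, 29 uM top final concentration.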
* hit, by the source's call; i = inactive; [ ] = another dose, or the depositor's remark. The entries come from a sample that favours hits as a whole. Potency is the fitted concentration of half-maximal effect.

SMILES | Pf Dd2 growth
CCOc1ccc(-c2cc3nc(C4CCN(C(=O)OC(C)(C)C)CC4)c(C(=O)Nc4ccc(C)cc4Cl)cn3n2)cc1 | 4µM*
Oc1ccccc1CN1CCOC[C@H]1c1ncc(-c2cccc(Cl)c2)[nH]1 | 3.2µM*
CS(=O)(=O)c1ccc(CN2CCN3C(=O)N(C4CCOCC4)C[C@H]3C2)cc1 | -17%[44.1 µM]
Cc1ccc(CN2CCCn3nc(C(=O)NCCc4ccccc4C)cc3C2=O)cc1 | -16%
CS(=O)(=O)N(C1CC1)C1CCOC2(CCN(C(=O)Nc3ccccc3F)CC2)C1 (centres undefined) | i
COCCNc1ncccc1-c1noc([C@@H]2CCCN2Cc2ccccc2OC)n1 | 7.9µM*
Cc1cc2c(c(=O)n(-c3ccc(F)cc3)c(=O)n2CC(=O)Nc2cccc(C#N)c2)n1C | -9%
COCC(=O)NC[C@@H]1C=C(C)[C@H](Cc2nc3ccccc3[nH]2)C[C@H]1C(C)C | i
COCC1CN(C(=O)c2ccc(Br)cc2)CC12CCNCC2 (centres undefined) | 0%
CCOc1ccccc1NC(=O)C(=O)c1cc(C)n(-c2cccc(C)c2C)c1C | 7.1µM*
CC1=C(c2ccc(C)c(C)c2)S(=O)(=O)N=C1N1CCC(C(=O)NCc2ccccc2C)CC1 | i
Cc1nn2c(c1-c1ccccc1[S+](C)(=O)[O-])N(Cc1ccccc1F)CCC2 | i
CN(C)CCC(=O)N1Cc2ccccc2CC2(CCCN(CC3CCOCC3)C2)C1 (centres undefined) | -10%
CCc1ccc(NC(=O)C(=O)NCCc2sc3nc(-c4ccc(OC)cc4)nn3c2C)cc1 | i
CC(=O)N1CCC(N2C[C@@H]3C[C@H]2C(=O)N(Cc2cccnc2)c2ccccc2O3)CC1 | -13%[44.1 µM]
O=C(Nc1ccccc1F)c1cnc(N2CCCCC2)c2ccccc12 | -17%
O=C(NCCc1ccccc1)C1CCN(C(=O)c2ncn3c2COC(c2ccccc2)C3)CC1 (centres undefined) | 12%
Cn1nnnc1C1CCCN(C(=O)NCc2ccccc2)C1 (centres undefined) | -8%
C[C@@H](NC(=O)C1CCCC1)c1onc(-c2cccnc2)c1C(=O)O | 11%[44.1 µM]
Cc1nc2sccn2c(=O)c1S(=O)(=O)NCc1ccccc1 | -2%
Cc1ccc(-c2nc3c(c(SCc4ccc(Br)cc4)n2)Cc2c(CO)cnc(C)c2O3)cc1 | -1%
Oc1c(C(c2ccc(F)cc2)N2CCCC2)sc2nc(-c3ccco3)nn12 (centres undefined) | 21%
O=C1NC2(CCN(C(=O)c3ccc(C(F)(F)F)cc3)CC2)COc2ccccc21 | 1.1µM*
CCC(=O)Nc1ccc2nc3c(=O)n(C)c(=O)n(C)c3nc2c1 | 2%
CC(=O)Nc1cccc(-c2ncc3c(n2)OCCN(Cc2ccc(F)cc2F)C3=O)c1 | 13µM*
SMILES | Pf Dd2 growth
CCOc1ccc(C2C(C(N)=O)=C(C)Nc3nc(-c4cccc(Cl)c4)nn32)cc1OC (centres undefined) | -22%
Cc1nn2c(c1-c1ccccc1Oc1ccccc1)N(C(=O)Cc1ccc(O)cc1)CCC2 | 8.9µM*
COC[C@H]1C[C@@H](NC(=O)c2nc3ccccc3s2)[C@H](O)[C@@H]1O | -13%[44.1 µM]
O=C1CC(c2noc(-c3cccc(OC(F)(F)F)c3)n2)CN1c1ccc(F)c(Cl)c1 (centres undefined) | 19%
O=C(NCc1cccs1)c1nc(-c2cccnc2)c2ccccn12 | -7%
Cc1ccc(NC(=O)CCn2nc(C)c3c(C)n(-c4ccccc4)nc3c2=O)cc1Cl | -12%
CC(C)N1CC[C@@H]2[C@H]1C(=O)NC[C@H](CCC(=O)Nc1ccccc1)N2C | 0%[44.1 µM]
Cc1nc(CCNS(=O)(=O)c2cccc(C(F)(F)F)c2)no1 | -22%
COc1ccccc1CNC(=O)Cc1csc2nc(-c3ccccc3)cn12 | -20%
CCc1ccc(N2CCn3c2nc2c3c(=O)n(Cc3ccc(F)cc3)c(=O)n2C)cc1 | 16%
Cc1nc(C(=O)N2CCOc3c(O)cc(-c4cccc(Cl)c4)cc3C2)cs1 | i
COc1cccc(CCC(=O)N2CCC3(CC2)N=C(c2cccc(Br)c2)NO3)c1 | 5%
C#CCN(C)C(=O)c1onc(-c2ccc(OC)cc2)c1[C@H](C)O | -12%[44.1 µM]
COc1ccc(C2C(C(=O)Nc3ccccc3)=C(C)Nc3nc(-c4ccccc4)nn32)c(OC)c1 (centres undefined) | i
COc1ccccc1N1CCN(C(=O)CSc2n[nH]c(-c3ccccc3)n2)CC1 | -2%
COc1cc(NC(=O)c2cc3c(s2)-c2ccccc2OC3)cc(OC)c1OC | 5.6µM*
O=C(C[C@@H]1CCNC[C@@H]1Cc1cc(CC2CCCCC2)on1)NC1CC1 | -16%[44.1 µM]
CNc1nc2c(s1)C(c1ccccc1F)CC(=O)N2 (centres undefined) | -8%
CC1=NOC(C(=O)N2CCOc3c(O)cc(-c4nc(C)cnc4C)cc3C2)C1 (centres undefined) | -13%
CC(O)CN1CC2(CCC1=O)CCN(Cc1cncn1C)CC2 (centres undefined) | -22%
CCN(CCCNC(=O)c1nn(-c2ccc(C)cc2)c(=O)c2c1c1ccccc1n2C)c1cccc(C)c1 | -3%
COc1cccc([S+](=O)([O-])N2CCC3(CC(c4cccc(C(F)(F)F)c4)=NO3)C2)c1 (centres undefined) | -8%
N[C@H]1CN(C(=O)c2ccc(Cn3cnnn3)cc2)C[C@@H]1C1CC1 | -9%
Cc1cc(C)nc(N2CCN(C(=O)C3CC(=O)N(CC(C)C)C3)CC2)n1 (centres undefined) | 3%
Cc1ccc2nc(-c3cccc(Cl)c3)c(Nc3ccc4c(c3)OCO4)n2c1 | -7%
SMILES | Pf Dd2 growth
Cc1nc(N2CCCC2)ncc1C(=O)NCc1ccc(Cl)cc1 | 57%
CCc1cc(=O)n(CC(=O)Nc2ccc(OC)c(OC)c2)c(-c2cccc(F)c2)n1 | i
O=C(NCC(c1cccnc1)N1CCOCC1)C(=O)Nc1ccc(Cl)cc1 (centres undefined) | -14%
Cc1nnc(N2CCC(C(=O)NC3CCCCC3)CC2)c2nn(-c3ccc(Cl)cc3)c(C)c12 | 12%
CC(=O)c1c(C)nn(CC(=O)N[C@H]2CCOC[C@H]2C2CCOCC2)c1C | -3%
O=C1NCCCCCN(S(=O)(=O)c2ccc3c(c2)OCCO3)[C@H]2CCC[C@@H]12 | -8%
COc1cccc(OCc2nc(C(=O)N3CC4C[C@@H]5CC3C[C@H](C4)C5)co2)c1 | 10µM*
COc1cc(NC(=O)Cn2c(=O)n(CC3CCC(C(=O)NCCc4ccccc4)CC3)c(=O)c3ccccc32)cc(OC)c1 (centres undefined) | 0.89µM*
CCN(CC)c1cc(CCC(=O)NCCN(C)C2CCCCC2)ccn1 | 1.6µM*
Cc1ccc(-c2ccccc2CN)cc1Cl | 11µM*
CCCn1cc(S(=O)(=O)c2ccc(C)c(C)c2)c(=O)c2cc(F)c(N3CCC(C)CC3)cc21 | -10%
Cc1nc(-c2c3n(c(=O)n(CC(=O)NCc4ccc(F)cc4)c2=O)CCCC3)no1 | 230%
C[S+](=O)([O-])N1CC2(CCN(C3COC3)CC2)Cc2ccccc21 | 10%
O=C1c2c(nc(COc3cccc(F)c3)n2Cc2ccccc2)NCCN1CCOc1ccccc1 | i
CCc1ccccc1NC(=O)Cn1c(=O)ccc2cc(S(=O)(=O)N3CCCC3)ccc21 | 10%
CCc1ccc(C2=C(C)C(N3CCC(C(=O)NCc4ccccc4)CC3)=NS2(=O)=O)cc1 | 3%
Cc1ccc(Cl)cc1NC(c1ccc(F)cc1)c1nnc(-c2ccccc2)o1 (centres undefined) | 13µM*
Cc1c(Cl)cccc1NC(=O)C(C)n1nc(C)c2c(C)n(-c3ccccc3)nc2c1=O (centres undefined) | 4%
